Assay [1] can be described thus: qHTS assay to identify small molecule agonists of the NFkB signaling pathway - cell viability counter screen (AID 1159515; calls by dose curve; note: nearly all actives have a fitted effect of over 55% in size; note: potency is the fitted concentration of half-maximal effect). Summed up: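 ME-180 NFkB-bla cells, 2,000/well; overnight attach; compound 5 hr, 37 C/5% CO2; LiveBLAzer substrate 1.5 hr RT; then CellTiter-Glo in same wells, 30 min RT, luminescence read.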
Background: In qHTS, concentration-response curves come from the screen itself.

Assay [2] in a line: qHTS assay to identify small molecule agonists of the endoplasmic reticulum stress response signaling pathway (AID 1159516; active = well fitted activation curve with a large enough effect in the signal ratio in the repeat runs, not every such curve was filed as active; the % refers to the signal ratio). Summed up: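 HeLa ESRE-bla reporter line; cpd 5 h, 37 C/5% CO2; LiveBLAzer B/G FRET substrate 2 h RT; ex 405, em 460/530 nm.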
A short description of assay [3]: qHTS assay to identify small molecule antagonists of the retinoid-related orphan receptor gamma (ROR-gamma) signaling pathway - cell viability counter screen (AID 1159520). Note: nearly all actives have a fitted effect of over 50% in size. Note: potency is the fitted concentration of half-maximal effect. The procedure, abridged:
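Tet-on ROR gamma CHO cells were given compounds for 2 hr, then doxycycline hyclate at 1 uM final, and incubated 16 hr at 37 C. Viability was measured as ATP content by CellTiter-Glo luminescence.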

The target in assay [4] is Nuclear receptor ROR-gamma (Homo sapiens) (UniProt P51449). As to the kind of experiment: qHTS assay to identify small molecule antagonists of the retinoid-related orphan receptor gamma (ROR-gamma) signaling pathway (AID 1159521; note: nearly all actives have a fitted effect of over 50% in size; note: potency is the fitted concentration of half-maximal effect). Summed up: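 RORγ antagonism is scored from reduced reporter luminescence in Tet-on CHO cells. Induction used 1 uM final doxycycline hyclate for 16 h at 37 C, following a 2 h compound exposure.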

Assay [5] can be described thus: qHTS assay to identify small molecule agonists of the AP-1 signaling pathway - cell viability counter screen (AID 1159525; calls by dose curve; note: nearly all actives have a fitted effect of over 55% in size; note: potency is the fitted concentration of half-maximal effect). Summed up:
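Same-well cytotoxicity counter screen of the Tox21 10K library in ME-180 cells. The readout is ATP-dependent luminescence after 5 h compound treatment. Data are normalised to DMSO and tetra n-octyl ammonium bromide controls.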

Assay [6] in a line: qHTS assay to identify small molecule agonists of the AP-1 signaling pathway (AID 1159526; calls by dose curve).
A short description of assay [7]: qHTS assay to identify small molecule agonists of the RXR signaling pathway - cell viability counter screen (AID 1159529). Note: nearly all actives have a fitted effect of over 50% in size. Note: potency is the fitted concentration of half-maximal effect. Summed up:
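Cell viability is measured by CellTiter-Glo luminescence, 30 min at room temperature, in wells already read for beta-lactamase. Engineered HEK 293T cells (RXR-alpha-UAS-bla) are dosed 16 hr at 37 C. Tetraoctyl ammonium bromide serves as positive control.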

The nature of assay [8]: qHTS assay to identify small molecule antagonists of the retinoid acid receptor (RAR) signaling pathway - cell viability counter screen (AID 1159551). Note: nearly all actives have a fitted effect of over 35% in size. Note: potency is the fitted concentration of half-maximal effect. The procedure, abridged:
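C3RL4 RARE-luciferase line; cpds + retinol 1 uM final, 6 h, 37 C/5% CO2; CellTiter-Glo ATP luminescence, 30 min RT.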

Assay [9] can be described thus: qHTS assay to identify small molecule antagonists of the retinoic acid receptor (RAR) signaling pathway (AID 1159552; note: nearly all actives have a fitted effect of over 50% in size; note: potency is the fitted concentration of half-maximal effect). The procedure, abridged: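 Quantitative HTS in C3RL4 RARE-luciferase reporter cells. Compounds were added with 1 uM (final) retinol; luminescence was read after 6 hr.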
A short description of assay [10]: qHTS assay to identify small molecule agonists of the endoplasmic reticulum stress response signaling pathway - cell viability counter screen (AID 1159517; calls by dose curve; note: nearly all actives have a fitted effect of over 50% in size; note: potency is the fitted concentration of half-maximal effect). The procedure, abridged:
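Steps: seed 1,500 ESRE-bla HeLa cells per well; incubate overnight at 37 C, 5% CO2; add compounds in DMSO for 5 hr; run FRET substrate 2 hr RT; add CellTiter-Glo, wait 30 min, read luminescence.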

Assay [11] deals with Retinoic acid receptor RXR-alpha (Homo sapiens) (UniProt P19793). The experiment in a line: qHTS assay to identify small molecule agonists of the RXR signaling pathway (AID 1159527; calls by dose curve; note: nearly all actives have a fitted effect of over 35% in size). Summed up:
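qHTS of the Tox21 10K library in GeneBLAzer RXR-alpha HEK 293T cells carrying a beta-lactamase reporter […]; 16 hr treatment, 9-cis retinoic acid as agonist control, FRET read-out.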

Assay [12] can be described thus: qHTS assay to identify small molecule agonists of the retinoic acid receptor (RAR) signaling pathway (AID 1159553). The procedure, abridged: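 RARE-luc C3RL4 cells; overnight attachment 37 C/5% CO2; compound (DMSO) 6 hr; luciferase reagent, 30 min RT; luminescence read-out.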
Assay [13] in a line: qHTS assay to identify small molecule antagonists of the vitamin D receptor (VDR) signaling pathway - cell viability counter screen (AID 743225). Note: nearly all actives have a fitted effect of over 50% in size. Note: potency is the fitted concentration of half-maximal effect. The procedure, abridged:
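Cells (VDR-UAS-bla HEK 293T) are plated, rested 4 h at 37C, dosed with compound and 3 nM final 1-alpha,25-dihydroxy vitamin D3, and incubated 16 h. Viability is taken from CellTiter-Glo luminescence in the reporter wells.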

A short description of assay [14]: qHTS assay to identify small molecule agonists of the vitamin D receptor (VDR) signaling pathway - cell viability counter screen (AID 743224). Note: nearly all actives have a fitted effect of over 50% in size. Note: potency is the fitted concentration of half-maximal effect. Summed up: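 Cytotoxicity counter screen: VDR-bla cells, 16 h compound exposure at 37C, 5% CO2; CellTiter-Glo luminescence, 30 min RT, same wells as bla read.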

“And” between values parts separate entries of the source, which are not always exact repeats. Equal entries are not always repeated. Inconclusive results are not listed. Where a structure was tested more than once in an assay, its records may differ in their call. The source made the active and inactive calls. Unless noted, calls come from the whole dose curve; as a rule, active = well fitted curve in the direction sought with a large enough effect in the repeat runs; inconclusive = weak or mixed curves; inactive = no such curve, though single readings can be large; an effect the other way counts as inactive or inconclusive.

Chain of Retinoic acid receptor RXR-alpha (Homo sapiens) (P19793 whole entry, looked up): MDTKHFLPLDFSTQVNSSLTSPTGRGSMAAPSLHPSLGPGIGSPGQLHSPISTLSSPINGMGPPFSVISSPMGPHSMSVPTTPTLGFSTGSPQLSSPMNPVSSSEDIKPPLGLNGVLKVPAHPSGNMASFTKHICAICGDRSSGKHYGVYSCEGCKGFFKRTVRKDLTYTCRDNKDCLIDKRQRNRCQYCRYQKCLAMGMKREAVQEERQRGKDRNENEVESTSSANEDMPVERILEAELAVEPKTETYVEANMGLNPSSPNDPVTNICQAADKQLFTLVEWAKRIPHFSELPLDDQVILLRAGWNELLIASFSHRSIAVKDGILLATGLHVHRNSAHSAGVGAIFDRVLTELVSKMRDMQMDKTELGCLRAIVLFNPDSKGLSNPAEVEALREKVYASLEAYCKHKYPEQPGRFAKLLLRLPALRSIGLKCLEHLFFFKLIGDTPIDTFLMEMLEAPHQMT

Take `SCc1ccccc1`: the Potency result in assay [1], in assay [2], in [3], in assay [4], in assay [5] and in assay [6] was “inactive” in each case. Further, the Potency result in assay [7], in assay [8] and in assay [9] was “inactive” in each case.

On to `C[N+]1(CCC(C(N)=O)(c2ccccc2)c2ccccc2)CCCCC1`, for which the Potency result in assay [1], in assay [2], in assay [10], in [3], in assay [5] and in [6] was “inactive” in each case. Besides, the Potency result in [11], in assay [7], in [8] and in assay [12] was “inactive” each time.

Take `CCOC(=O)c1cn2nc(OP(=S)(OCC)OCC)cc2nc1C`: the Potency result in assay [13], in [1], in assay [2], in assay [3], in assay [4] and in [5] was “inactive” throughout. Besides, the Potency result in [6], in assay [7], in assay [8] and in assay [9] was “inactive” throughout.

For `CC1(C)[C@H](C(=O)O[C@H](C#N)c2cccc(Oc3ccccc3)c2)[C@@H]1C=C(Br)Br`, the Potency result in assay [14], in assay [1], in [10], in assay [3], in assay [4] and in assay [5] was “inactive” each time. The Potency result in assay [7] and in [8] was “inactive” in each case.

With `CC(C)CCCCCCCOC(=O)c1ccccc1C(=O)OCCCCCCCC(C)C`, the Potency entry in assay [14], in [1], in assay [2], in assay [3], in assay [4] and in assay [5] was “inactive” in each case. For the same compound, the Potency result in [6], in assay [7] and in assay [8] was “inactive” each time.

As to `O=P(OCC(Br)CBr)(OCC(Br)CBr)OCC(Br)CBr` (stereo not drawn), the Potency result in assay [1], in [10], in assay [3], in [5], in [6] and in assay [7] was “inactive” in each case. Besides, the Potency result in assay [8] and in assay [9] was “inactive” in each case.

With `Cc1ccc2c(C)cccc2c1`, the Potency result in [14], in [1], in assay [2], in assay [3], in assay [4] and in [6] was “inactive” each time. Moreover, the Potency entry in assay [7], in assay [8], in assay [9] and in assay [12] was “inactive” throughout.

Turning to `O=C([O-])c1ccccn1.O=C([O-])c1ccccn1.O=C([O-])c1ccccn1.[Cr+3]`, the Potency entry in assay [14], in assay [1], in [2], in assay [3], in assay [4] and in [5] was “inactive” each time. The Potency entry in assay [6], in assay [7] and in assay [8] was “inactive” throughout.

`CCSCc1ccccc1OC(=O)NC`: the Potency result in assay [14], in assay [13], in [1], in assay [2], in assay [3] and in assay [4] was “inactive” in each case. Besides, the Potency result in assay [6], in [11], in [8] and in [9] was “inactive” in each case.

Consider `Cc1nc2ccccc2c(=O)n1-c1ccccc1Cl`, for which the Potency result in [13], in assay [1], in assay [2], in assay [3], in assay [4] and in [5] was “inactive” in each case. The Potency entry in assay [6], in assay [7], in assay [8] and in assay [9] was “inactive” throughout.

Regarding `COP(=O)(OC)OC(Br)C(Cl)(Cl)Br` (stereo not drawn), the Potency result in [13], in assay [1], in [10], in [5], in assay [11] and in assay [8] was “inactive” in each case. Further, the Potency in assay [3] was 24.3 µM (active); in assay [4] it was 27.3 µM (active).

With `C[CH2][Hg][S]c1ccccc1C(=O)O`, the Potency in assay [1] was 3.47 µM (active) and 6.01 µM (active); in assay [3] it was 1.09 µM (active) and 1.68 µM (active); in assay [4], 611 nM (active) and 1.33 µM (active); in assay [7], 1.23 µM (active) and 1.51 µM (active); in assay [8], 13.7 µM (active) and 18.8 µM (active); in assay [9] it was 1.93 µM (active) and 2.66 µM (active).

`CN1C[C@H](C(=O)N[C@]2(C)O[C@@]3(O)[C@@H]4CCCN4C(=O)[C@H](Cc4ccccc4)N3C2=O)C=C2c3cccc4[nH]cc(c34)C[C@H]21`: the Potency entry in [14], in assay [1], in assay [3], in assay [5], in [6] and in assay [11] was “inactive” in each case. Further, in assay [8], the Potency result is “inactive”. Besides, the Potency in assay [4] was 54.7 µM (active) and inactive; in assay [7] it was 22 µM (active).

Regarding `CCCCC(CC)COC(=O)c1c(Br)c(Br)c(Br)c(Br)c1C(=O)OCC(CC)CCCC` (stereo not drawn), the Potency result in assay [14], in assay [1], in assay [2], in [3], in assay [4] and in assay [5] was “inactive” each time. For the same compound, the Potency entry in [6], in assay [7], in assay [8] and in assay [12] was “inactive” in each case.

Take `CCCN(CCC)c1c([N+](=O)[O-])cc(C(C)C)cc1[N+](=O)[O-]`: the Potency entry in assay [1], in assay [10], in assay [3], in assay [4], in assay [5] and in assay [6] was “inactive” in each case. The Potency entry in assay [11], in [8], in [9] and in assay [12] was “inactive” in each case.

Take `[Cl-].[Cl-].[Hg+2]`: the Potency in assay [14] was 773 nM (active) and 1.1 µM (active); in assay [13] it was 1.22 µM (active) and 3.47 µM (active); in assay [1], 3.45 µM (active) and 49 µM (active); in [10], 48.8 µM (active); in assay [3], 48.3 µM (active) and 1.09 µM (active); in assay [5] it was 4.88 µM (active) and 4.36 µM (active). Further, the Potency in assay [7] is 3.08 µM (active) and 3.09 µM (active); in [8], 27.2 µM (active) and 6.11 µM (active).

As to `CNC(=O)Oc1cccc(N=CN(C)C)c1`, the Potency result in assay [14], in [13], in assay [1], in assay [2], in [3] and in assay [4] was “inactive” in each case. Also, the Potency entry in assay [6], in [7], in assay [8], in assay [9] and in assay [12] was “inactive” throughout.

For the compound `Cc1ncc(C[n+]2csc(CCO)c2C)c(N)n1`, the Potency result in assay [14], in assay [13], in assay [1], in [2], in assay [3] and in assay [6] was “inactive” in each case. For the same compound, the Potency result in [7], in assay [8], in assay [9] and in assay [12] was “inactive” throughout.

Turning to `O=[N+]([O-])/C=C/c1ccccc1`, the Potency in [13] was 49.8 µM (active) and inactive; in [1], 44.4 µM (active) and 54.9 µM (active); in [3], 11 µM (active) and 13.7 µM (active). For the same compound, in assay [10], the Potency entry was “inactive”.

With `CCC(C)(C)c1ccc(O)c(C(C)(C)CC)c1`, the Potency in assay [13] is 12.2 µM (active) and 19.5 µM (active); in assay [1], 21.6 µM (active) and 21.9 µM (active); in assay [10], 15.3 µM (active) and 21.9 µM (active); in [3], 60.4 µM (active); in [4], 60.4 µM (active) and 48.6 µM (active); in assay [5] it was 12.2 µM (active) and 13.8 µM (active). Also, the Potency in assay [7] is 12.2 µM (active) and 12.3 µM (active); in assay [8] it was 53.9 µM (active) and 30.6 µM (active); in assay [9], 24.3 µM (active).

With `CCCBr`, the Potency entry in assay [14], in [13], in assay [1], in assay [2], in assay [3] and in assay [5] was “inactive” throughout. Also, the Potency entry in assay [6], in assay [7], in [8] and in [12] was “inactive” each time.

Source of the values: PubChem BioAssay (Tox21).
